From PubChem
In the library only some 6.8% were active in any assay of this set; here they are far more common.
C diff HTS – C. difficile growth inhibitors, primary screen, HTS; AID 1259249, 2017; growth activity, negative = inhibition, % at 16 µg/mL (by protocol); 86,000 compounds, 0.25% hits; Clostridium difficile clinical isolate growth, OD600, 24 h; hits give low values;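 active means mean growth activity at or below -80% and every replicate also at or below -80%; inconclusive means mean at or below -80% but some replicate above -80%; inactive means mean growth activity above -80%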
T cruzi growth-1 – T. cruzi intracellular proliferation inhibitors, primary screen, cell-based, beta-gal Tulahuen parasites, NIH3T3 host, luminescence; T. cruzi beta-gal in NIH3T3, GalScreen luminescence, 90 h; inhibition, % at 8.34 µM; 77,000 compounds, 5.9% hits; AID 624255, 2012;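 active means mean inhibition above about 93%, with at least 55% of replicates each passing it, limit read from the data, passing the limit was not always enough; inconclusive means only one of those two conditions holds; inactive means neither condition holds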
Pf Dd2 growth – P. falciparum Dd2 growth inhibitors, primary screen, SYBR Green fluorescence, single dose replicates; activity change, % at 10 µM; AID 1159554, 2015; 94,000 compounds, 2.3% hits; 72 h; hits give low values; in the data active means activity change below about -80%; inconclusive means no clear call, values can overlap the other calls
T cruzi growth-2 – T. cruzi intracellular proliferation inhibitors, confirmation, cell-based, NIH3T3 host, beta-gal parasite, luminescence, cherry-pick; shares compounds with T cruzi growth-1; T. cruzi beta-gal in NIH3T3, GalScreen luminescence, 90 h; inhibition, % at 8.35 µM; 5,600 compounds, 72% hits; AID 651739, 2012;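 active means mean replicate inhibition above about 95% and at least 55% of replicates individually reaching it, limit read from the data; inconclusive means only one of the two criteria is met; inactive means neither criterion is met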
T cruzi growth-3 – inhibitors of intracellular T. cruzi replication, confirmation, NIH3T3 host cells, beta-gal parasites, cherry-pick, set 2; shares compounds with T cruzi growth-1; T. cruzi beta-gal in NIH3T3, GalScreen luminescence, 90 h; inhibition, % at 2.09 µM; 5,600 compounds, 21% hits; AID 651740, 2012;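 active means mean inhibition above about 95%, with at least 55% of replicates also reaching it, limit read from the data; inconclusive means meets just one of the two conditions; inactive means meets neither condition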
NIH3T3 tox – cytotoxicity in mouse NIH/3T3 fibroblasts, confirmation, cytotoxicity control for T. cruzi proliferation inhibitor project, cell-based, cherry-pick, single point. shares compounds with T cruzi growth-1. 5,600 compounds, 14% hits. cytotoxicity (signal decrease), % at 8.35 µM. NIH/3T3 viability, CellTiter-Glo ATP luminescence, 90 h. AID 651742, 2012;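 active means mean signal decrease across replicates above about 35% based on untreated-well scatter, with enough replicates individually passing, limit read from the data; inconclusive means no rule stated though some were filed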
NIH3T3 tox 2 – NIH/3T3 fibroblast cytotoxicity, confirmation, cytotoxicity control, cell-based, cherry-pick, single point, set 2. shares compounds with T cruzi growth-1. NIH/3T3 viability, CellTiter-Glo ATP luminescence, 90 h. inhibition, % at 24.9 µM. 5,600 compounds, 56% hits. AID 651744, 2012;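 active means mean loss of cell viability signal at or above a set limit, and enough replicates individually reaching it; inconclusive means meets only the mean limit or only the replicate share; inactive means meets neither condition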
A number is an active result; n = inactive; u = inconclusive; x = no result given; + = active, no number; ! = a repeat was not active.

SMILES	C diff HTS	T cruzi growth-1	Pf Dd2 growth	T cruzi growth-2	T cruzi growth-3	NIH3T3 tox	NIH3T3 tox 2
COc1ccc(S(=O)(=O)N(C)C[C@@H]2Oc3cc(C4=CCCC4)ccc3S(=O)(=O)N([C@@H](C)CO)C[C@@H]2C)cc1	n	109	n	104	n	n	39
CCc1cnc(N2[C@@H](C#N)[C@@H](c3ccc(C#CCC4CCCC4)cc3)[C@@H]2CO)s1	n	97	n	99	111	n	104
C[C@@H]1CN([C@H](C)CO)S(=O)(=O)c2ccc(-c3ccncc3)cc2O[C@@H]1CN(C)Cc1ccccc1	n	n	n	x	x	x	x
C[C@@H]1CN([C@@H](C)CO)C(=O)Cc2cc(NC(=O)NC3CCCCC3)ccc2O[C@@H]1CN(C)C(=O)Nc1ccc(F)cc1	n	x	n	x	x	x	x
CC(C)C#Cc1ccc2c(c1)O[C@H](CN(C)Cc1ccccc1)[C@@H](C)CN([C@H](C)CO)S2(=O)=O	n	n	n	x	x	x	x
Cc1ccc(S(=O)(=O)N[C@@H]2CC[C@H](CCNC(=O)C3CCCC3)O[C@H]2CO)cc1	n	x	n	x	x	x	x
C/C=C/c1ccc2c(c1)O[C@@H](CN(C)Cc1cccnc1)[C@@H](C)CN([C@H](C)CO)S2(=O)=O	n	n	n	x	x	x	x
CO[C@@H]1CN(C)C(=O)c2ccc(NC(C)=O)cc2OC[C@H](C)N(Cc2ccccc2F)C[C@@H]1C	x	n	n	x	x	x	x
C[C@H]1CN([C@@H](C)CO)C(=O)c2cc(-c3ccccc3)cnc2O[C@@H]1CN(C)C	n	n	n	x	x	x	x
C[C@H](CO)N1C[C@H](C)[C@@H](CN(C)C(=O)c2ccccc2)Oc2cc(C3=CCCC3)ccc2S1(=O)=O	n	n	n	x	x	x	x
C[C@@H]1CCCCO[C@@H](CN(C)Cc2ccccc2)[C@H](C)CN([C@H](C)CO)C(=O)c2cc(NC(=O)c3ccccc3)ccc2O1	n	u	n	114	n	n	55
C[C@H]1CCCCO[C@H](CN(C)C(=O)Nc2cccc3ccccc23)[C@@H](C)CN([C@@H](C)CO)C(=O)c2cc(NC(=O)CCC(F)(F)F)ccc2O1	n	n	n	x	x	x	x
C[C@H](CO)N1C[C@H](C)[C@@H](CN(C)CC2CCOCC2)Oc2cc(C#CC3CC3)ccc2S1(=O)=O	n	n	n	x	x	x	x
C[C@@H]1CN([C@H](C)CO)S(=O)(=O)c2ccc(C#CC3CCCC3)cc2O[C@H]1CN(C)C(=O)Nc1cc(F)ccc1F	n	x	n	x	x	x	x
C[C@H](CO)N1C[C@H](C)[C@H](CN(C)Cc2ccc(C(=O)O)cc2)OCCCC[C@H](C)Oc2ccc(NS(=O)(=O)c3ccccc3)cc2C1=O	n	n	n	x	x	x	x
O=C(Cc1ccncc1)N1CC[C@@H]2[C@H]1c1cc(-c3cccc(F)c3)ccc1N[C@@H]2CO	n	118	n	107	n	n	n
C[C@@H]1CN([C@@H](C)CO)S(=O)(=O)c2ccc(-c3ccc(F)cc3)cc2O[C@@H]1CN(C)C(=O)C1CCC1	x	n	n	x	x	x	x
C[C@@H](NC(=O)[C@H]1[C@H](CO)[C@H]2Cn3c(ccc(-c4cccnc4)c3=O)[C@H]2N1C)c1ccccc1	n	n	n	x	x	x	x
Cc1noc(C)c1S(=O)(=O)N(C)C[C@H]1OCCCC[C@@H](C)Oc2ccc(NS(=O)(=O)c3ccc(Cl)cc3)cc2C(=O)N([C@@H](C)CO)C[C@H]1C	n	108	n	102	100	n	26
C[C@@H]1CCCCO[C@H](CN(C)S(=O)(=O)c2cccs2)[C@@H](C)CN([C@H](C)CO)C(=O)c2cc(NS(=O)(=O)c3ccc(Cl)cc3)ccc2O1	n	n	n	x	x	x	x
C[C@H]1CN([C@@H](C)CO)C(=O)c2cccc(NS(C)(=O)=O)c2O[C@@H]1CN(C)Cc1ccc(C(=O)O)cc1	n	n	n	x	x	x	x
Cc1noc(C)c1S(=O)(=O)N(C)C[C@H]1OCCCC[C@@H](C)Oc2ccc(NS(=O)(=O)c3ccc(Cl)cc3)cc2C(=O)N([C@@H](C)CO)C[C@@H]1C	n	100	n	107	n	n	n
C[C@@H]1CN([C@@H](C)CO)S(=O)(=O)c2ccc(/C=C/c3ccccc3)cc2O[C@@H]1CN(C)Cc1cccnc1	n	88	n	n	n	70	94
O=S(=O)(N[C@@H]1CC[C@H](CCn2cc(-c3cccnc3)nn2)O[C@@H]1CO)c1ccc(Cl)cc1	n	n	n	x	x	x	x
CNC(=O)C[C@H]1CC[C@@H]2[C@@H](COc3ccc(NC(=O)c4cc(C)on4)cc3C(=O)N2C)O1	n	n	n	x	x	x	x
SMILES	C diff HTS	T cruzi growth-1	Pf Dd2 growth	T cruzi growth-2	T cruzi growth-3	NIH3T3 tox	NIH3T3 tox 2
COC(=O)[C@@H]1[C@@H](CO)[C@@H]2Cn3c(ccc(-c4ccc(F)cc4)c3=O)[C@@H]2N1C(=O)C1CCC1	n	114	x	n	n	n	n
CCC(=O)N1C[C@H]2[C@@H](c3ccccc31)[C@H](CO)N2C(=O)CC	n	104	n	n	n	n	n
COc1ccc2c3c(n(C)c2c1)[C@H](CO)N(C(C)=O)CC31CN(C(=O)C2CCOCC2)C1	n	x	n	x	x	x	x
C[C@H](CO)N1C[C@H](C)[C@H](CN(C)Cc2ccc(C(=O)Nc3ccccc3N)cc2)Oc2c(NS(=O)(=O)c3cccs3)cccc2C1=O	x	107.4	n	98.8	n	n	25.7
CC(=O)N1CC(=O)N2[C@H](CO)[C@H](c3ccc(-c4ccc(C)cc4)cc3)[C@@H]2C1	n	x	n	x	x	x	x
CCS(=O)(=O)N1CC2(C1)CN(S(=O)(=O)c1ccc(C)cc1)[C@H](CO)c1[nH]c3cc(OC)ccc3c12	n	x	n	x	x	x	x
COc1ccc2c3c([nH]c2c1)[C@H](CO)N(Cc1nccs1)CC31CN(C(=O)C2CCOCC2)C1	n	x	n	x	x	x	x
CCCC#Cc1cnc2c(c1)C(=O)N([C@@H](C)CO)C[C@@H](C)[C@H](CN(C)S(=O)(=O)c1cccc(OC)c1)O2	n	n	n	x	x	x	x
COCC#Cc1ccc([C@@H]2[C@@H](CO)N3CCCCN(Cc4ccncc4)C[C@H]23)cc1	n	n	n	x	x	x	x
O=C(c1ccc(F)cc1)N1CCCCN2[C@H](C1)[C@H](c1ccc(C#CC3(O)CCCC3)cc1)[C@@H]2CO	n	n	n	x	x	x	x
